HttQ103 aggreg: mutant huntingtin aggregation inhibition. PC12 HttQ103-GFP aggregates, Acumen cytometry, 40 h. Potency, µM (top dose mostly 46.1 µM), without a hit: at the highest dose activity change, negative = inhibition, actives largely listed as inhibitors. 1.1% of 220,000 active; further: potency means the concentration at half of the fitted maximal effect; on the % scale 0 is the no-effect control and ±100 the full control effect; nearly all actives have a fitted effect of over 60% in size
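Inducible Q103 Huntingtin exon 1–GFP PC12 line, 1500 cells/well in phenol red free DMEM with 5% equine and 5% calf serum. Tebufenozide 100 nM induced expression; compounds titrated; aggregates quantified by cytometry.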
IMPase Li inh: IMPase inhibition in cells with lithium potentiation | CHO-M1 cells, IP1 TR-FRET (IP-One), carbachol + lithium | Potency, µM (series often up to 59.4 µM), for inactives: top-dose activity, negative = IMPase inhibition, usual class: inhibitors | 0.35% of 210,000 active | AID 1457;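 further: IP1 builds up when IMPase is blocked and the TR-FRET signal falls; potency means the concentration at half of the fitted maximal effect; plate controls were basal vehicle for no effect and high inhibitor control for full effect; nearly all actives have a fitted effect of over 50% in size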
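Steps: plate 2000 CHO-M1 cells per well and culture 16–30 h; add compound and lithium; incubate 30 min, 37C; add d2-IP1 tracer and Eu cryptate anti-IP1 antibody in lysis buffer; read after 10 min at room temperature.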
IMPase inh: IMPase inhibition in cells; inhibition (IP1 accumulation), % at 46.1 µM; P97697; 120,000 tested, under 10 active; CHO-M1 cells, IP1 accumulation, HTRF TR-FRET ratio; active means well fitted curve in the direction sought with a large enough effect in the signal ratio, not every such curve was filed as active; inconclusive means small, poorly fitted or top-dose-only effect, or a change in a side signal; inactive means no such curve, though single readings can be large or run the other way; the % refers to the signal ratio;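 further: cells stimulated with carbachol in lithium chloride buffer; plate controls were DMSO basal wells for no effect and reference inhibitor wells for full effect; higher means more IMPase inhibition seen as more IP1 and lower FRET ratio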
Target sequence (P97697 whole entry, looked up): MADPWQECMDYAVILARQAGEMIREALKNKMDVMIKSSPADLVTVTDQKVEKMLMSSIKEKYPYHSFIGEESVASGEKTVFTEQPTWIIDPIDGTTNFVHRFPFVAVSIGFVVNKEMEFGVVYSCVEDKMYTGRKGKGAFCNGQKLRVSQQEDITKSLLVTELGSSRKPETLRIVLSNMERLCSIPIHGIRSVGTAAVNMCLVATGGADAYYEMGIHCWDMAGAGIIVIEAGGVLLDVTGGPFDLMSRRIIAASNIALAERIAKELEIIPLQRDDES
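Carbachol-driven Gq signalling in CHO-M1 cells (2000/well) generates IP1. Compounds that block IMPase raise IP1 and so reduce the FRET signal from Eu-anti-IP1 and d2-IP1 after a 10 min room-temperature lysis.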
ALDH1A1 block: ALDH1A1 (human) enzyme inhibition. P00352. Purified ALDH1A1, NADH fluorescence, propionaldehyde substrate. Potency, µM (doses to about 75.3 µM), without a hit: at the top dose activity, negative = inhibition, hits mostly inhibitors. 7.3% of 220,000 active; active means well fitted inhibition curve with a large enough effect, not every such curve was filed as active; inconclusive means small, poorly fitted or top-dose-only effect, or another doubt; inactive means no such curve, though single readings can be large or run the other way;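 further: potency means the concentration at half of the fitted maximal effect; plate controls were no enzyme wells and a reference inhibitor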
HTT cytoprotect: Huntington cell model cytoprotection by ATP luminescence; AID 1471; 0.14% of 230,000 active; Potency, µM (doses to about 56.4 µM), inactives show cytoprotection (ATP increase), most hits filed as activators; PC12 HTT-Q103 induced, cytoprotection, ATP luminescence, 40 h; further: potency means the concentration at half of the fitted maximal effect; % of control where 0% means no effect; nearly all actives have a fitted effect of over 45% in size
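Compounds added alongside 100 nM tebufenozide, which induces toxic Q103 huntingtin exon 1-GFP in stable PC12 cells; surviving cells quantified by luminescent ATP measurement. Medium: phenol red-free DMEM, 5% equine and 5% calf serum.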
HPGD inh: blocks human HPGD enzyme activity. Potency, µM, inactives show at the highest dose activity change, negative = inhibition, actives largely listed as inhibitors. P15428. purified HPGD, NADH fluorescence kinetic, PGE2 substrate. 4.3% of 150,000 active; active means well fitted inhibition curve with a large enough effect, not every such curve was filed as active; inconclusive means small, poorly fitted or top-dose-only effect, or another doubt; inactive means no such curve, though single readings can be large or run the other way; further: potency means the concentration at half of the fitted maximal effect; on the % scale 0 is the no-effect control and ±100 the full control effect
Target sequence (P15428 whole entry, looked up): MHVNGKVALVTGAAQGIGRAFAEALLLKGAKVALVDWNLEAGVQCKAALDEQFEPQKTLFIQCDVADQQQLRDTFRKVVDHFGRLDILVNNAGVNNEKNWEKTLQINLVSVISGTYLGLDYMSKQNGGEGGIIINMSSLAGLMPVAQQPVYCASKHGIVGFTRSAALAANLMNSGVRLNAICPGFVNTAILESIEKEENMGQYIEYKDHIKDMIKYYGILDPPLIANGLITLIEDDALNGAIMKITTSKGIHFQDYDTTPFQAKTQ
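NADH formation kinetics: reaction with 30 uM PGE2 and 1 mM NAD+ (final), 20 nM enzyme, Tris-HCl pH 8 with Tween 20, after 15 min compound preincubation at room temperature. Fluorescence change, last versus first of five reads.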
Active calls of the source: *; ? = inconclusive; / = not tested or not shown; [ ] = another dose, or the depositor's remark. Compounds with a hit are over-represented: about 9.4% of the library has one in this group of screens. Unless noted, the call rests on the fitted dose curve; in most records, active means well fitted curve in the direction sought with a large enough effect; inconclusive means small, poorly fitted or top-dose-only effect, or another doubt; inactive means no such curve, though single readings can be large; an effect the other way counts as inactive or inconclusive.

SMILES	HttQ103 aggreg	IMPase Li inh	IMPase inh	ALDH1A1 block	HTT cytoprotect	HPGD inh
COc1ccc(NCc2nnc(SCC(=O)c3ccc(C)cc3)o2)cc1	15%	18%[38.3 µM]	4	28µM*	-4%	-23%
O=C(CSc1nnc(-c2ccc(Cl)cc2)o1)N1CCc2ccccc21	/	/	5	/	/	/
CCOC(=O)N1CCC(NC(=O)Cn2cc3c(n2)CCC(C)C3)CC1 (stereo not drawn)	-12%	5%	8	1%	8%[10 µM]	-10%
COc1cc(/C=N/NC(=S)NC2CC3C=CC2C3)cc(OC)c1OC (stereo not drawn)	-4%[9.22 µM]	/	/	2.5µM*	-16%[10 µM]	/
O=C(CSc1nc2ccc(Nc3nc(N4CCOCC4)nc(N4CCOCC4)n3)cc2s1)N1CCOCC1	-8%	5%	/	4%	16%[10 µM]	22µM*
COc1ccc2cc1Oc1ccc(cc1)CC1c3c(cc(OC)c4c3Oc3cc5c(cc3O4)CCNC5C2)CCN1C (stereo not drawn)	4µM*	/	/	/	-96%[10 µM]	/
Cc1nc(C)c(/C(O)=C/c2nc3ccc([N+](=O)[O-])cc3oc2=O)o1	15%	?	/	0.4µM*	-22%	/
COC(CNC(=O)c1cc(C(=O)c2c(-c3c(Cl)cccc3Cl)noc2C)c[nH]1)OC	4%	-14%[38.3 µM]	6	10µM*	6%	-22%
COc1ccc(/C=C2\CCCC(C(=O)C(F)(F)F)=C2O)cc1OC	?	-9%	/	0.13µM*	/	/
Cc1ccc(NC(=O)Nc2cc(Cl)ccc2C2COC(=O)C2=N)cc1 (stereo not drawn)	0%	-5%	/	7.5µM*	-9%[10 µM]	/
O=C(c1cc2ccccc2c(=O)o1)N1CCc2ccccc2C1	9%	0%[38.3 µM]	-2	2%	-20%	25µM*
CCCCn1c(CCC)nc([N+](=O)[O-])c1Sc1ccc(Cl)cn1	10%	27%	20	7.1µM*	10%[10 µM]	-15%
O=C(N/N=C/c1ccc(Cl)cc1Cl)C1CCN(c2ncc(C(F)(F)F)cc2Cl)CC1	-1%	-1%[38.3 µM]	2	3.5µM*	4%	-22%
COc1ccc(OC)c(-c2c3c([nH]c(=S)c2C#N)CCCC3)c1	-11%	-8%	/	-9%	?	/
CCOC(=O)c1c(N)sc(C(=O)N2CCCCCC2)c1C	-22%	/	4	?	-24%	/
O=C(/C=C/c1c(F)cccc1Cl)NCc1ccco1	11%	-1%	/	?	2%[10 µM]	10µM*
Cc1cccc(NC(=S)N2CCCN(c3ncccc3[N+](=O)[O-])CC2)c1	3%[9.22 µM]	/	/	14µM*	4%[10 µM]	/
Cc1ccc(C(=O)c2oc3ccccc3c2NC(=O)COc2ccccc2C)cc1	/	/	-10	/	/	/
O=C(/C=C(\c1ccccc1)n1cncn1)c1ccccc1	27%	-9%	/	?	/	-2%
Cc1ccc(Nc2nc(NCc3ccco3)c3ccccc3n2)cc1	11µM*	9%	/	?	-92%	/
C=C(C)C1CCC(C)=C1CC(C)(C)/C=N\n1cnnc1 (stereo not drawn)	?	15%[38.3 µM]	8	22µM*	11%	-14%
CCOC(=O)c1ccc(N2C(=O)CC(N3CCN(C(=O)c4ccco4)CC3)C2=O)cc1 (stereo not drawn)	-3%	-3%[38.3 µM]	-5	?	0%	1%
CCN(CC)S(=O)(=O)c1ccc(OC)c(NC(=S)Nc2cccc(C)c2)c1	-20%	3%	/	11µM*	8%[10 µM]	-14%
O=C(NC(=Nc1nc2ccccc2o1)NC(=O)c1ccccc1)c1ccccc1	-12%	-8%	/	-2%	/	-11%
CN(C)c1ccc(/C=N/NC(=O)c2ccccc2)cc1	/	8%	/	?	/	/
SMILES	HttQ103 aggreg	IMPase Li inh	IMPase inh	ALDH1A1 block	HTT cytoprotect	HPGD inh
COc1ccc(S(=O)(=O)Nc2cccc(F)c2C)cc1C(=O)N1CCOCC1	-21%	-5%	/	13%	-2%	/
CC(CCC(=O)O)C1CCC2C3CC[C@H]4CC(O)CC[C@@]4(C)C3C=C[C@]12C (stereo partly drawn)	/	38%	/	-17%	-69%	-2%
COC(=O)c1ccc(C(=O)OC)c(NC(=S)N2CCN(C)CC2)c1	4%[9.22 µM]	4%	/	?	-44%	/
Cc1ccc(C(=O)c2oc3ccccc3c2NC(=O)COc2ccc(Cl)c(C)c2)cc1	/	/	0	/	/	/
COc1ccc(C(C)=O)cc1COC(=O)c1ccc2c(c1)OCO2	-6%	1%[38.3 µM]	3	10µM*	-5%[10 µM]	-14%
O=C(c1ccco1)N1CCN(C(c2ccccc2Cl)c2nnnn2Cc2ccco2)CC1 (stereo not drawn)	7%	34%[38.3 µM]	2	11µM*	?	-6%
O=C(NC1CCCc2ccccc21)C1CCN(S(=O)(=O)c2cccc3nonc23)CC1 (stereo not drawn)	13%[9.22 µM]	-5%[38.3 µM]	7	32µM*	-3%	-2%
N#CCC(=O)NNC(=S)Nc1ccccc1C(F)(F)F	?	4%	/	18µM*	-12%	/
Cc1onc(-c2c(F)cccc2Cl)c1C(=O)N[C@H]1C(=O)N2[C@H]1SC(C)(C)[C@H]2C(=O)O	/	-1%	3[20.6 µM]	-4%[20.9 µM]	-6%[40.3 µM]	-18%
COc1ccc2c(=O)c3c(=O)n(Cc4ccco4)c(-c4ccc(C)cc4)nc3oc2c1	-7%	29%[38.3 µM]	11	?	19%	-8%
O=C(COC(=O)/C=C/c1cccs1)Nc1nc(-c2ccccc2)cs1	11%	6%	/	22µM*	/	-9%
CCc1nc(OCc2ccco2)c2sc3nc4c(cc3c2n1)COC(C)(C)C4	?	18%[38.3 µM]	-2	?	-43%	-24%
Cc1nnc2sc(-c3csc4c3CCCC4)nn12	14%	23%[38.3 µM]	0	-10%	15%	?
O=C(Nc1ccc(Nc2ccc3c(c2)C(=O)c2ccccc2C3=O)c2c1C(=O)c1ccccc1C2=O)c1ccccc1	/	19%	/	-5%[13.5 µM]	-4%[10 µM]	-13%
Cc1cc(N2CCOCC2)c2c(N)c(Br)cc(C)c2n1	2µM*	13%[38.3 µM]	13	-1%	-26%	-12%
COc1cc2ncnc(NCc3ccco3)c2cc1OC	-18%[9.22 µM]	6%	/	6%	-5%	/
C/C(=N\NC(=S)Nc1ccc(F)cc1)C1CC1	7%	-5%[38.3 µM]	3	15µM*	11%	0%
Cc1ccc(NC2=CC(=O)C(=O)c3ccccc32)cc1	10µM*	52%	?	?	-74%[10 µM]	20µM*
CCC(C)n1c(=N)c(C(=O)NC2CCCCC2)cc2c(=O)n3ccccc3nc21 (stereo not drawn)	/	/	-4	/	/	/
CCOC(=O)c1cnc(-c2ccccc2)nc1Oc1ccc(OC)cc1	17%	14%	/	11µM*	0%	/
CC(C)CN1CC2(CCN(C(=O)c3cccc(F)c3)CC2)C1	/	22%	/	-5%	-18%	-12%
O=C(N/N=C/C=C\c1ccccc1[N+](=O)[O-])c1cccs1	-17%	2%	8	?	0%[10 µM]	-5%
